Results on 40 molecules are retold here after the supplement of paper PMC9023506.

Structures can show the parent of a compound that is named as a salt.

The test system of the assay is Danio rerio larvae (5 dpf). Put plainly: startle response to 20-s acoustic pulses, difference vs DMSO (percentage points (treated minus DMSO)); higher = more of the behaviour than the DMSO vehicle control. The settings on record: 10 µM; exposure time: 3 h pre-incubation + 3 h imaging. The method, then: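 5-dpf wild-type zebrafish larvae were imaged in 96-well plates. They were treated with 190 Tocris FDA-approved drugs at 10 µM (1 µl/ml DMSO) for 3 h before and 3 h during imaging at 28.5 °C, 48 larvae per drug. Automated image analysis gave % time moving and optomotor responses. Values are drug group mean minus DMSO vehicle mean (n=844), in percentage points, for 10 behaviours.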
In the case of `CCN(CC)CCNC(=O)c1c(C)[nH]c(/C=C2\C(=O)Nc3ccc(F)cc32)c1C` [Sunitinib malate], the “startle response to 20-s acoustic pulses” value is -2.32.

Take `C=C1[C@H](CO)[C@@H](O)C[C@@H]1n1cnc2c(=O)[nH]c(N)nc21` [Entecavir]: the “startle response to 20-s acoustic pulses” value came to 3.11.

For `CN1CCC[C@@H]1Cc1c[nH]c2ccc(CCS(=O)(=O)c3ccccc3)cc12` [Eletriptan hydrobromide], the “startle response to 20-s acoustic pulses” value was determined as 1.42.

For the molecule `COc1cccc2c1C(=O)c1c(O)c3c(c(O)c1C2=O)C[C@@](O)(C(=O)CO)C[C@@H]3O[C@H]1C[C@H](N)[C@H](O)[C@H](C)O1` [Doxorubicin hydrochloride], the “startle response to 20-s acoustic pulses” value turned out to be 3.62.

As to `CC(CCc1ccc(O)cc1)NCCc1ccc(O)c(O)c1` (stereo not given) [Dobutamine hydrochloride], the “startle response to 20-s acoustic pulses” value worked out at 2.42.

For `CC(C)(C)NC(=O)[C@@H]1C[C@@H]2CCCC[C@@H]2CN1C[C@@H](O)[C@H](Cc1ccccc1)NC(=O)[C@H](CC(N)=O)NC(=O)c1ccc2ccccc2n1` [Saquinavir mesylate], the “startle response to 20-s acoustic pulses” value came to 0.0193.

`C[C@@H](O[C@H]1OCCN(Cc2n[nH]c(=O)[nH]2)[C@H]1c1ccc(F)cc1)c1cc(C(F)(F)F)cc(C(F)(F)F)c1` [Aprepitant]: the “startle response to 20-s acoustic pulses” value is -6.92.

As to `CC(C)c1nc(N(C)S(C)(=O)=O)nc(-c2ccc(F)cc2)c1/C=C/[C@@H](O)C[C@@H](O)CC(=O)O` [Rosuvastatin calcium], the “startle response to 20-s acoustic pulses” value was -3.11.

For the molecule `O=C(NCC1CCCCN1)c1cc(OCC(F)(F)F)ccc1OCC(F)(F)F` (stereo not given) [Flecainide acetate], the “startle response to 20-s acoustic pulses” value was found to be 1.77.

For the molecule `NS(=O)(=O)c1cc2c(cc1Cl)NC(C1CC3C=CC1C3)NS2(=O)=O` (stereo not given) [Cyclothiazide], the “startle response to 20-s acoustic pulses” value was -0.96.

As to `CC(=O)O[C@H]1C(=O)[C@@]2(C)[C@H]([C@H](OC(=O)c3ccccc3)[C@]3(O)C[C@H](OC(=O)[C@H](O)[C@@H](NC(=O)c4ccccc4)c4ccccc4)C(C)=C1C3(C)C)[C@]1(OC(C)=O)CO[C@@H]1C[C@@H]2O` [Taxol], the “startle response to 20-s acoustic pulses” value is -0.529.

Regarding `COC(c1ccccc1)(c1ccccc1)[C@H](Oc1nc(C)cc(C)n1)C(=O)O` [Ambrisentan], the “startle response to 20-s acoustic pulses” value amounted to 5.96.

As to `CC1=Nc2ccc(Cl)cc2S(=O)(=O)N1` [Diazoxide], the “startle response to 20-s acoustic pulses” value was -3.68.

On to `N#Cc1ccc2[nH]cc(CCCCN3CCN(c4ccc5oc(C(N)=O)cc5c4)CC3)c2c1` [Vilazodone hydrochloride], for which the “startle response to 20-s acoustic pulses” value is -6.5.

Turning to `CCCc1nc(C(C)(C)O)c(C(=O)O)n1Cc1ccc(-c2ccccc2-c2nnn[nH]2)cc1` [Olmesartan], the “startle response to 20-s acoustic pulses” value worked out at 7.62.

As for `Cc1cn([C@H]2C=C[C@@H](CO)O2)c(=O)[nH]c1=O` [Stavudine], the “startle response to 20-s acoustic pulses” value was -0.918.

As to `CC(=O)O[C@]1(C(C)=O)CC[C@H]2[C@@H]3C=C(C)C4=CC(=O)CC[C@]4(C)[C@H]3CC[C@@]21C` [Megestrol Acetate], the “startle response to 20-s acoustic pulses” value was -15.1.

For the molecule `CN1CC(=O)N2[C@H](c3ccc4c(c3)OCO4)c3[nH]c4ccccc4c3C[C@@H]2C1=O` [Tadalafil], the “startle response to 20-s acoustic pulses” value came out at 7.96.

For the molecule `CC(C)OC(=O)C(C)(C)Oc1ccc(C(=O)c2ccc(Cl)cc2)cc1` [Fenofibrate], the “startle response to 20-s acoustic pulses” value was -3.27.

In the case of `CCCN(CCc1cccs1)[C@H]1CCc2c(O)cccc2C1` [Rotigotine hydrochloride], the “startle response to 20-s acoustic pulses” value is -4.68.

For the molecule `CCN(Cc1ccncc1)C(=O)C(CO)c1ccccc1` (stereo not given) [Tropicamide], the “startle response to 20-s acoustic pulses” value is -8.17.

On to `CCCCc1nc(Cl)c(CO)n1Cc1ccc(-c2ccccc2-c2nnn[nH]2)cc1` [Losartan potassium], for which the “startle response to 20-s acoustic pulses” value is -0.252.

As for `N[C@@H]1[C@H]2CN(c3nc4c(cc3F)c(=O)c(C(=O)O)cn4-c3ccc(F)cc3F)C[C@@H]12` [Trovafloxacin mesylate], the “startle response to 20-s acoustic pulses” value is -7.29.

`CC[C@H](C)C(=O)O[C@H]1C[C@@H](C)C=C2C=C[C@H](C)[C@H](CC[C@@H]3C[C@@H](O)CC(=O)O3)[C@H]21` [Lovastatin]: the “startle response to 20-s acoustic pulses” value is -0.839.

Regarding `Cc1ccccc1C(=O)Nc1ccc(C(=O)N2CCCC(O)c3cc(Cl)ccc32)c(C)c1` (stereo not given) [Tolvaptan], the “startle response to 20-s acoustic pulses” value is 3.71.

On to `NS(=O)(=O)c1cc(C(=O)O)c(NCc2ccco2)cc1Cl` [Furosemide], for which the “startle response to 20-s acoustic pulses” value was -4.02.

Regarding `CNCc1ccc(-c2[nH]c3cc(F)cc4c3c2CCNC4=O)cc1` [Rucaparib camsylate], the “startle response to 20-s acoustic pulses” value was -4.08.

Turning to `CCc1nc(N)nc(N)c1-c1ccc(Cl)cc1` [Pyrimethamine], the “startle response to 20-s acoustic pulses” value stood at 1.7.

Turning to `COc1c(C)c2c(c(O)c1C/C=C(\C)CCC(=O)O)C(=O)OC2` [Mycophenolic acid], the “startle response to 20-s acoustic pulses” value came out at 2.15.

Consider `CNC(=O)c1ccccc1Sc1ccc2c(/C=C/c3ccccn3)n[nH]c2c1` [Axitinib], for which the “startle response to 20-s acoustic pulses” value is -7.73.

`Cc1cc2c(s1)Nc1ccccc1N=C2N1CCN(C)CC1` [Olanzapine]: the “startle response to 20-s acoustic pulses” value is -0.064.

As to `CCOC(=O)[C@H](CCc1ccccc1)N[C@@H](C)C(=O)N1[C@H](C(=O)O)C[C@@H]2CCC[C@@H]21` [Ramipril], the “startle response to 20-s acoustic pulses” value is -1.54.

`CCC(=O)O[C@]1(C(=O)SCF)[C@H](C)C[C@H]2[C@@H]3C[C@H](F)C4=CC(=O)C=C[C@]4(C)[C@@]3(F)[C@@H](O)C[C@@]21C` [Fluticasone propionate]: the “startle response to 20-s acoustic pulses” value was -3.1.

Take `Nc1ncn([C@H]2C[C@H](O)[C@@H](CO)O2)c(=O)n1` [Decitabine]: the “startle response to 20-s acoustic pulses” value was -0.522.

As for `CC(C)N(CCCCOCC(=O)NS(C)(=O)=O)c1cnc(-c2ccccc2)c(-c2ccccc2)n1` [Selexipag], the “startle response to 20-s acoustic pulses” value is -1.31.

For `CN1CC[C@@H](NC(=O)Nc2ccc(C#N)cc2)C[C@@H]1c1nc2ccccc2[nH]1`, the “startle response to 20-s acoustic pulses” value was -5.85.

With `COc1ccc(C[C@@H](C)NC[C@H](O)c2ccc(O)c(NC=O)c2)cc1` [Arformoterol tartrate], the “startle response to 20-s acoustic pulses” value was -9.44.

For `OC(CNCC(O)C1CCc2cc(F)ccc2O1)C1CCc2cc(F)ccc2O1` (stereo not given) [Nebivolol hydrochloride], the “startle response to 20-s acoustic pulses” value was -6.21.

For `O=C(O)CCCc1ccccc1` [Sodium 4-Phenylbutyrate], the “startle response to 20-s acoustic pulses” value was -5.04.

On to `Clc1ccc2nsnc2c1NC1=NCCN1` [Tizanidine hydrochloride], for which the “startle response to 20-s acoustic pulses” value is -1.69.
